Test results published in paper PMC7862700, “An all-to-all approach to the identification of sequence-specific readers for epigenetic DNA modifications on cytosine”.

How the values were obtained:
Assay in all cases: DAPPL (digital affinity profiling via proximity ligation, sequencing); 10 mM Tris-HCl pH 7.5, 50 mM NaCl, 1 mM DTT, 4% glycerol, room temperature, 30 min; GST-TFs on glutathione beads, 16-mer random dsDNA library, 0.1% formaldehyde crosslink after washing; high values mean tight binding
Settings in all cases: protein: recombinant; tags: N-terminal GST; dsDNA, one strand shown
ELK1 = target: T1, ELK1 (Homo sapiens, UniProt P19419 1-428)
T1 sequence: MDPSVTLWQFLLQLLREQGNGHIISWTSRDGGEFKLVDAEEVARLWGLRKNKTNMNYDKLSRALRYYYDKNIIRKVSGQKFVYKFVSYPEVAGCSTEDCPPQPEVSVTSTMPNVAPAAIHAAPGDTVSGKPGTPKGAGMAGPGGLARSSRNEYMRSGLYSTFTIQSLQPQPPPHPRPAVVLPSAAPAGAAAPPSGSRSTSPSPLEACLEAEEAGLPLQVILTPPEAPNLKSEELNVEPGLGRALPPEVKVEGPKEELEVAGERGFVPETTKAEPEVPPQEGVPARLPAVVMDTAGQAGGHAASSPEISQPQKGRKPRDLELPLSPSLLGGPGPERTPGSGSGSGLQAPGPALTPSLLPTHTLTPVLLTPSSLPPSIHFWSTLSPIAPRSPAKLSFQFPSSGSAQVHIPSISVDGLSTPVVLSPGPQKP
In short: (§1)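 A tag-only sample was pooled with DNA-barcoded human transcription factors that had been expressed in yeast as GST fusions and captured on glutathione beads. The pools were incubated for 30 min at room temperature with 200 nmole of a random double-stranded 16-mer DNA library in Tris/NaCl/DTT/glycerol buffer, then washed, crosslinked with 0.1% formaldehyde, proximity-ligated (BsaI/T4 ligase, 1 h, 37 °C), PCR-amplified and sequenced on an Illumina NextSeq500. Binding signal is each hexamer's read frequency for a factor divided by its frequency for the tag-only sample.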

GABPA = target: T2, GABPA (Homo sapiens, UniProt Q06546 1-454)
T2 sequence: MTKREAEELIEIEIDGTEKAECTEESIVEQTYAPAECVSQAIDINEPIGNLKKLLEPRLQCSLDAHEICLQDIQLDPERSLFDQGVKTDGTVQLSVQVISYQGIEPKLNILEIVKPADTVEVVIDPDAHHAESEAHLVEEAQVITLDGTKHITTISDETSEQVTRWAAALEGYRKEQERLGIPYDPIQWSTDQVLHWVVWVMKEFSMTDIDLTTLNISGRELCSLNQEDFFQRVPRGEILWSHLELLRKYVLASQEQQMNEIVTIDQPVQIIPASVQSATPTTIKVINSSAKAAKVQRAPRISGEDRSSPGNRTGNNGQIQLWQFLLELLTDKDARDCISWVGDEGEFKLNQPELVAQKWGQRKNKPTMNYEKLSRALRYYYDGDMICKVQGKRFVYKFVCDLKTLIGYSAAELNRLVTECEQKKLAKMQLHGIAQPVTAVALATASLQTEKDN
In short: as §1

ERG = target: T3, ERG (Homo sapiens, UniProt P11308 1-479)
T3 sequence: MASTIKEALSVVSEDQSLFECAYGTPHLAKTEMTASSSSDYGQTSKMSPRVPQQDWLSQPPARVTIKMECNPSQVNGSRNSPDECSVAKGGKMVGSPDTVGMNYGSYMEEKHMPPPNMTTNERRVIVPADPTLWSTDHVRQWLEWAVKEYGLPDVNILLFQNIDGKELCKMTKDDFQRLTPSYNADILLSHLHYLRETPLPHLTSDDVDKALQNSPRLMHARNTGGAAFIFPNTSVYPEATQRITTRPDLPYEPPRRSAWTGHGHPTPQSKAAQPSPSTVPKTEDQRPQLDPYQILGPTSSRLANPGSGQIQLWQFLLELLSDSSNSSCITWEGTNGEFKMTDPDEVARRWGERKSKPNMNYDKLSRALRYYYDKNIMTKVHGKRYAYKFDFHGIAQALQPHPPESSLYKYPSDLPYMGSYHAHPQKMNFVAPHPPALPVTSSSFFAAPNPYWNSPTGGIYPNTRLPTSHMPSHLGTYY
In short: as §1

ELF1 = ELF1 (Homo sapiens, UniProt P32519 1-619)
Sequence of ELF1 (P32519 whole entry): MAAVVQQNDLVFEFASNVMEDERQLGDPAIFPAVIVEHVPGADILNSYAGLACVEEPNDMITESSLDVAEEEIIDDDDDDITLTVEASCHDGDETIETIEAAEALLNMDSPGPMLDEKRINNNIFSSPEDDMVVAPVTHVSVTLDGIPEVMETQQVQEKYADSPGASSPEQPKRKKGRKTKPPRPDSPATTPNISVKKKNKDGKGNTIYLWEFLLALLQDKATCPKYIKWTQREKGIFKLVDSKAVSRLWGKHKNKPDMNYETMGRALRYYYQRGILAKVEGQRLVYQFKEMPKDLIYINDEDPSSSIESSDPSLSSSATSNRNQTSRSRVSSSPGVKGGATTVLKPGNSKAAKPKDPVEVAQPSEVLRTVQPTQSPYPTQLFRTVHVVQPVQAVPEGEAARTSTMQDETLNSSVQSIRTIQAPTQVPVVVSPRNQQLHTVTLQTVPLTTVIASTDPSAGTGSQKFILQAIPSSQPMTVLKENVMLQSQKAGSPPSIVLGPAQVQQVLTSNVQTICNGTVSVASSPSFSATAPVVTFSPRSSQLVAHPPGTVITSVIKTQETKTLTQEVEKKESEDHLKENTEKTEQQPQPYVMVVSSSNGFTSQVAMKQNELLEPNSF
In short: as §1

EHF = target: T4, EHF (Homo sapiens, UniProt Q9NZC4 1-300)
T4 sequence: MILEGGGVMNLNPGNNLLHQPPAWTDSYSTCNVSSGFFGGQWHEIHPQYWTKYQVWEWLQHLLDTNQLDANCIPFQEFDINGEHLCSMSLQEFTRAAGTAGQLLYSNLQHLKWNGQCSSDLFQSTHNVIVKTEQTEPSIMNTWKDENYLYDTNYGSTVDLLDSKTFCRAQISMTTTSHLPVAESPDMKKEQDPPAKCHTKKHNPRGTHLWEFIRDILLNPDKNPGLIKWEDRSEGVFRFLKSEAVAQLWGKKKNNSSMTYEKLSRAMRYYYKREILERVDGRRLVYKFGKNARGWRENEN
In short: as §1

FEV = target: T5, FEV (Homo sapiens, UniProt Q99581 1-238)
T5 sequence: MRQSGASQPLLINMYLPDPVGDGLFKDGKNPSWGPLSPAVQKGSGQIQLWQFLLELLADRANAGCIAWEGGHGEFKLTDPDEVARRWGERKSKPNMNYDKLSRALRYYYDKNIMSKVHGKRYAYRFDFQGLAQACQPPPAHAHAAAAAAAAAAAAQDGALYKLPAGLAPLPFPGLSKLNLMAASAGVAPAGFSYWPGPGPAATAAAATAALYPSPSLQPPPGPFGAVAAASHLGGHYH
In short: as §1

ETV5 = ETV5 (Homo sapiens, UniProt P41161 1-510)
Sequence of ETV5 (P41161 whole entry): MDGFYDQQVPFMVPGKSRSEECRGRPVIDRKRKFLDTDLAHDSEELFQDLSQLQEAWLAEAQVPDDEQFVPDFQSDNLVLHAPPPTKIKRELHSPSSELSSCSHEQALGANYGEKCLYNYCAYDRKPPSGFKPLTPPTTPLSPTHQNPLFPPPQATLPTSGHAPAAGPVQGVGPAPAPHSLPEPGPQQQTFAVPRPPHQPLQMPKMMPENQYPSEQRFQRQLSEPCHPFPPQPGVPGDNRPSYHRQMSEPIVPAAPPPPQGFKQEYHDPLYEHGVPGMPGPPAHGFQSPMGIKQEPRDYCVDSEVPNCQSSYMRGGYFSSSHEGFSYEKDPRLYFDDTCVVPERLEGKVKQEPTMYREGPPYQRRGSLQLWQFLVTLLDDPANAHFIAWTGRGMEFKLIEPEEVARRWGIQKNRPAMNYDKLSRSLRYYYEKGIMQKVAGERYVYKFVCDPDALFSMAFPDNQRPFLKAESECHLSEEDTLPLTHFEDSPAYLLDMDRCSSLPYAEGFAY
In short: as §1

ELF4 = ELF4 (Homo sapiens, UniProt Q99607 1-663)
Sequence of ELF4 (Q99607 whole entry): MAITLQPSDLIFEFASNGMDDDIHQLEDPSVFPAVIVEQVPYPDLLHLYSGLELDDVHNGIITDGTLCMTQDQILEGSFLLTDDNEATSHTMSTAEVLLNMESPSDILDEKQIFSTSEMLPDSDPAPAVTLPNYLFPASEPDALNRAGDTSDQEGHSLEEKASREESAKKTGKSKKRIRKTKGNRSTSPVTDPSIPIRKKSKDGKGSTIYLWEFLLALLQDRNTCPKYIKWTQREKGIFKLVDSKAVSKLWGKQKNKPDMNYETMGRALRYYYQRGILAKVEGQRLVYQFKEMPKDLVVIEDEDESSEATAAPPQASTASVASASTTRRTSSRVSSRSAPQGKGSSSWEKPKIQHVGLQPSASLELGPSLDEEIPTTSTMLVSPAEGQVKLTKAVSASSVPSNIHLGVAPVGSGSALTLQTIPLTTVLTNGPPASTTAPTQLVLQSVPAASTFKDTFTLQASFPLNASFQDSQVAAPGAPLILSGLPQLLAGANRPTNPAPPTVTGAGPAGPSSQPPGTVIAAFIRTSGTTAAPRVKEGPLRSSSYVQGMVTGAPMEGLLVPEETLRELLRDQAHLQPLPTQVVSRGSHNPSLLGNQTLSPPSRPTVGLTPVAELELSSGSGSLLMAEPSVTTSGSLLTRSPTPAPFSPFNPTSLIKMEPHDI
In short: as §1

ETV2 = target: T6, ETV2 (Homo sapiens, UniProt O00321 1-342)
T6 sequence: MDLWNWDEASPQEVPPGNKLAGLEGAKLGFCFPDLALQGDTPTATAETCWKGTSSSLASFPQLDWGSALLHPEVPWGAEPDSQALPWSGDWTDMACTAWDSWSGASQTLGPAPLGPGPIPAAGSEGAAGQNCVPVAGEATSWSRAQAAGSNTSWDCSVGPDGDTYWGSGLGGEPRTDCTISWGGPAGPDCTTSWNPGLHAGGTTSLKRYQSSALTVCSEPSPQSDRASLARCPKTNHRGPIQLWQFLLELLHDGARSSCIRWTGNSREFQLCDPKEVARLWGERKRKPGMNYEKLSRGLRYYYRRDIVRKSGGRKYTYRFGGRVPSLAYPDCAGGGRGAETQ
In short: as §1

ELF3 = target: T7, ELF3 (Homo sapiens, UniProt P78545 1-371)
T7 sequence: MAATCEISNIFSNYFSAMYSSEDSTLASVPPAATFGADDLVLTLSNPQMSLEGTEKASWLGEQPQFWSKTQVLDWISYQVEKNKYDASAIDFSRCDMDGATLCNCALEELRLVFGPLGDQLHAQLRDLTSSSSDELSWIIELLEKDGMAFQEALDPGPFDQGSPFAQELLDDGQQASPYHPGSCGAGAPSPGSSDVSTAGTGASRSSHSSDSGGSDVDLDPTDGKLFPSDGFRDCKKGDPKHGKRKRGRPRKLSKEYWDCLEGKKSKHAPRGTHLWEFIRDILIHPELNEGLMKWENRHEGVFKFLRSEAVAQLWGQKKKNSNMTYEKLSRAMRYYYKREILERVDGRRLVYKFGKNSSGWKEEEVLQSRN
In short: as §1

ETV1 = ETV1 (Homo sapiens, UniProt P50549 1-477)
Sequence of ETV1 (P50549 whole entry): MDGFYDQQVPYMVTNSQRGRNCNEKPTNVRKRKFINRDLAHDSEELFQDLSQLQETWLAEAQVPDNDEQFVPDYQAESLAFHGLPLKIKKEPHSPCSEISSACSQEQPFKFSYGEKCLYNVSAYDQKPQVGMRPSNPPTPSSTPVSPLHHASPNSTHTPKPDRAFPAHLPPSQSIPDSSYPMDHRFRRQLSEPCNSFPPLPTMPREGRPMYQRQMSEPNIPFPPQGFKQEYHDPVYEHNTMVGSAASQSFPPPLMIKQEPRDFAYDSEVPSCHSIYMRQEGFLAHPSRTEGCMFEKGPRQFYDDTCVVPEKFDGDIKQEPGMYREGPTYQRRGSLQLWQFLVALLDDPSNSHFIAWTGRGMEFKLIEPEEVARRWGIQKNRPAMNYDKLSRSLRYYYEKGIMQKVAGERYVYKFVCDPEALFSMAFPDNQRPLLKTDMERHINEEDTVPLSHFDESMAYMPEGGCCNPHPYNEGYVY
In short: as §1

ERF = target: T8, ERF (Homo sapiens, UniProt P50548 1-548)
T8 sequence: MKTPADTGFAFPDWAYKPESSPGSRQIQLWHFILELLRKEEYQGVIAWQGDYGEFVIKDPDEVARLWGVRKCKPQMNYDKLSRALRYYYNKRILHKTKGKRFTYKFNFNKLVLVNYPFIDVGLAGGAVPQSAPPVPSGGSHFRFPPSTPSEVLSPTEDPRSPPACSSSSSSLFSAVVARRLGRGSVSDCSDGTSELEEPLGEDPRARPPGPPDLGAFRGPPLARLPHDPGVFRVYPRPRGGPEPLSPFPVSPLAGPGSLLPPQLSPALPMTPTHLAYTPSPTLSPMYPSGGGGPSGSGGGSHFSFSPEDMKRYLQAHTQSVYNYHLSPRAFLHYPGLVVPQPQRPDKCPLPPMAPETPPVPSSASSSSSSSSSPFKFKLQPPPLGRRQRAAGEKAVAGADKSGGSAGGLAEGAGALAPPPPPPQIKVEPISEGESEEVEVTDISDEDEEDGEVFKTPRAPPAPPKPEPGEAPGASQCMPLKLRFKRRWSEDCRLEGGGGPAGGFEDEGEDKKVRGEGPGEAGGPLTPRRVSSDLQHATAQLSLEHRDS
In short: as §1

ETV3L = target: T9, ETV3L (Homo sapiens, UniProt Q6ZN32 1-361)
T9 sequence: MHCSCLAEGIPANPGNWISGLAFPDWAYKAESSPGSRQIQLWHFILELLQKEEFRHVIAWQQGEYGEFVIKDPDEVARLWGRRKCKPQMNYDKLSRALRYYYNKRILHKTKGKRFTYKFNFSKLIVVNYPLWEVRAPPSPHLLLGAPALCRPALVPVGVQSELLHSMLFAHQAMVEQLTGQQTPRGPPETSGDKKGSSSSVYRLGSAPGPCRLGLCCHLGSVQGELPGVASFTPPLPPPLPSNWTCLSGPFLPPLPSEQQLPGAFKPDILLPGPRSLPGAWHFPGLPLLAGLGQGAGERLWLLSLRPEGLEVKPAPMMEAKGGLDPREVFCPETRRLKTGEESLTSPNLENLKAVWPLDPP
In short: as §1

ETS2 = target: T10, ETS2 (Homo sapiens, UniProt P15036 1-469)
T10 sequence: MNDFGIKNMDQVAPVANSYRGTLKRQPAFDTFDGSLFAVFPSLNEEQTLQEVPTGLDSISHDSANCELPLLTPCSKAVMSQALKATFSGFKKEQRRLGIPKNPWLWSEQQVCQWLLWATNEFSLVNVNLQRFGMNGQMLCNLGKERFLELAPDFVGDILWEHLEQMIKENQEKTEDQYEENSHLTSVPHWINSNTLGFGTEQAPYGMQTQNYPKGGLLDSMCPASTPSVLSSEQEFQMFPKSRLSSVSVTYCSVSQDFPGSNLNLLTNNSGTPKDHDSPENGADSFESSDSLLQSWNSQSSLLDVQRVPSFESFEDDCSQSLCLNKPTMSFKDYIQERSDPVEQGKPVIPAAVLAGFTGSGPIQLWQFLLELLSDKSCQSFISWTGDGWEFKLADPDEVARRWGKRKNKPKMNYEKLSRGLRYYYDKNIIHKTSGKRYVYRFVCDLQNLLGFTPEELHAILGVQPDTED
In short: as §1

SPDEF = target: T11, SPDEF (Homo sapiens, UniProt O95238 1-335)
T11 sequence: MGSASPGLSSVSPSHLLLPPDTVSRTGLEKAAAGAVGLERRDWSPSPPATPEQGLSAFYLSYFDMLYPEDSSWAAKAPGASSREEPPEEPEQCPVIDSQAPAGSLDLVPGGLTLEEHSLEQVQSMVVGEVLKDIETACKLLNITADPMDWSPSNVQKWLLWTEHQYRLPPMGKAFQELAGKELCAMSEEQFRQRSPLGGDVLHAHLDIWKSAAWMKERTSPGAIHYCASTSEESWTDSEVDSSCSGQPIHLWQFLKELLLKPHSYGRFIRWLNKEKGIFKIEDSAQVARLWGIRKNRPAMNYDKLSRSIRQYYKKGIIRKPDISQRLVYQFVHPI
In short: as §1

ETV7 = target: T12, ETV7 (Homo sapiens, UniProt Q9Y603 1-341)
T12 sequence: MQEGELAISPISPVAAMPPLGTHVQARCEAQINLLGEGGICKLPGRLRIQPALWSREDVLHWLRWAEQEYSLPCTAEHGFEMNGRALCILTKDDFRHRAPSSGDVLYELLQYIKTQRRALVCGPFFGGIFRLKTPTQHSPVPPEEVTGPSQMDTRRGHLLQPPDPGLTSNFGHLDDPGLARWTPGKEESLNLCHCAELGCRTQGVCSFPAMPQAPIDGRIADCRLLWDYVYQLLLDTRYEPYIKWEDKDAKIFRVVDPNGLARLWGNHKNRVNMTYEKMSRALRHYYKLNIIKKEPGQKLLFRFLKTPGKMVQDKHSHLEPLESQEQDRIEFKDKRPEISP
In short: as §1

ETV3 = target: T13, ETV3 (Homo sapiens, UniProt P41162-2 1-143)
T13 sequence: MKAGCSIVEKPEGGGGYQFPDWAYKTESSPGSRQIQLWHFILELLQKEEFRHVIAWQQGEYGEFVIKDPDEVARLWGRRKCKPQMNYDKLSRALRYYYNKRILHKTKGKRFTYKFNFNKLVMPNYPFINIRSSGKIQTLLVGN
In short: as §1

ETV6 = ETV6 (Homo sapiens, UniProt P41212 1-452)
Sequence of ETV6 (P41212 whole entry): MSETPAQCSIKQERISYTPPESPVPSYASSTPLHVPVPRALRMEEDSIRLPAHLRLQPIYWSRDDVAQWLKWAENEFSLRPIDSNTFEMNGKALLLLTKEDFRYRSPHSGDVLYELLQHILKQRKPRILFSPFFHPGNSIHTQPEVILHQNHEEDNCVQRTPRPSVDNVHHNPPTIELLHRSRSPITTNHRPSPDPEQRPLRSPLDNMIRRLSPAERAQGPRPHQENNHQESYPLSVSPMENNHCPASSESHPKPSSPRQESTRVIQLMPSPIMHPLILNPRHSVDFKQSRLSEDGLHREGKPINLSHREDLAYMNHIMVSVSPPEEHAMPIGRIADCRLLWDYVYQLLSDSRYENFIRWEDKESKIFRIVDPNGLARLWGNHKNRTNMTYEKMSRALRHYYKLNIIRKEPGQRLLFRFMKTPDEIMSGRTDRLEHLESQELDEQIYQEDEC
In short: as §1

For ACGCCG, the binding signal (ELK1) was 1.11 fold enrichment (6-mer frequency, TF over GST control), the binding signal (GABPA) was 1.11 fold enrichment (6-mer frequency, TF over GST control) and the binding signal (ERG) was 1.02 fold enrichment (6-mer frequency, TF over GST control). For the same sequence, the binding signal (ELF1) was 1.13 fold enrichment (6-mer frequency, TF over GST control), the binding signal (EHF) was 1.14 fold enrichment (6-mer frequency, TF over GST control) and the binding signal (FEV) was 1.14 fold enrichment (6-mer frequency, TF over GST control). For the same sequence, the binding signal (ETV5) was 1.12 fold enrichment (6-mer frequency, TF over GST control), the binding signal (ELF4) was 1.07 fold enrichment (6-mer frequency, TF over GST control) and the binding signal (ETV2) was 1.07 fold enrichment (6-mer frequency, TF over GST control). For the same sequence, the binding signal (ELF3) was 1.15 fold enrichment (6-mer frequency, TF over GST control), the binding signal (ETV1) was 1.11 fold enrichment (6-mer frequency, TF over GST control) and the binding signal (ERF) was 1.12 fold enrichment (6-mer frequency, TF over GST control). For the same sequence, the binding signal (ETV3L) was 1.08 fold enrichment (6-mer frequency, TF over GST control), the binding signal (ETS2) was 1.01 fold enrichment (6-mer frequency, TF over GST control) and the binding signal (SPDEF) was 1.04 fold enrichment (6-mer frequency, TF over GST control). For the same sequence, the binding signal (ETV7) was 1.14 fold enrichment (6-mer frequency, TF over GST control), the binding signal (ETV3) was 1.05 fold enrichment (6-mer frequency, TF over GST control) and the binding signal (ETV6) was 1.14 fold enrichment (6-mer frequency, TF over GST control).
